# Assay results published in PubChem BioAssay (EPA / NIEHS).
# Calls of active or inactive are those of the source. How the source made its calls: active means hit-call score of the fitted dose curve at least 0.9, where 1 is the maximum; inactive means score below 0.9.
# Experiment: ATG_TA_CIS: Attagene CIS-FACTORIAL HepG2 Assay for human TA Basal Promoter (AID 2282964)
# Conditions: HepG2 Attagene CIS-factorial TA basal promoter reporter; actives raise or lower the signal
# In short: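 Read-out: fluorescent reporter-transcript fragments resolved by capillary electrophoresis after RT-PCR and HpaI digestion. Source: HepG2 cells carrying transiently transfected multi-reporter cis constructs, treated 24 h. Endpoint fitted bidirectionally relative to DMSO.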
Compound,outcome,AC50
O=C(O)C(F)(F)OC(F)(F)C(F)(F)OC(F)(F)C(=O)O,inactive,–
N#Cc1cc([N+](=O)[O-])ccc1N,inactive,–
COP(=O)(O)OC,inactive,–
CCOS(=O)(=O)OCC,inactive,–
Nc1cc2c3c(c1)C(c1ccccc1)=N[C@@H](NC(=O)c1cccnc1)C(=O)N3CC2,inactive,–
Oc1ccc(I)cc1,inactive,–
C/C(=N\NC(=O)Nc1cc(F)cc(F)c1)c1ncccc1C(=O)O,inactive,–
CCOP(=S)(OCC)SCSCC,inactive,–
OCC(F)(F)OC(F)(F)C(F)(F)OC(F)(F)C(F)(F)OC(F)(F)CO,inactive,–
[N-]=[N+]=[N-],inactive,–
O=S1(=O)OCC2C(CO1)C1(Cl)C(Cl)=C(Cl)C2(Cl)C1(Cl)Cl (centres undefined),inactive,–
Oc1ccccc1Br,inactive,–
FC(F)(F)C(F)(C(F)(F)F)C(F)(F)C(F)(F)CC1CO1 (centres undefined),inactive,–
C=CC(=O)OCC(CC)(COC(=O)C=C)COC(=O)C=C,inactive,–
CC1(C)CN=C(NN=C(/C=C/c2ccc(C(F)(F)F)cc2)/C=C/c2ccc(C(F)(F)F)cc2)NC1,–,3.76 µM (active)
CCOP(=S)(OCC)SCn1nnc2ccccc2c1=O,inactive,–
O=C(O)C=CC(F)(C(F)(F)F)C(F)(F)F,inactive,–
O=C(O)C(F)(OC(F)(F)C(F)(F)C(F)(F)F)C(F)(F)F (centres undefined),inactive,–
CC1=C(C(=O)Nc2ccccc2)S(=O)(=O)CCO1,inactive,–
O=P1(N(CCCl)CCCl)NCCCO1 (centres undefined),inactive,–

Compound,outcome,AC50
OCC1CO1 (centres undefined),inactive,–
Nc1ccc(Cl)cc1,inactive,–
CNC(=O)Oc1ccc(N(C)C)c(C)c1,inactive,–
Nc1ccc(Sc2ccc(N)cc2)cc1,inactive,–
c1ccc2c(c1)sc1ccccc12,inactive,–
CC(O)C#N (centres undefined),inactive,–
OCC(F)(F)OC(F)(F)C(F)(F)OC(F)(F)CO,inactive,–
CCCCN(CCCC)N=O,inactive,–
CC(O)C(F)(F)C(F)(F)F (centres undefined),inactive,–
CCN(CC)c1ccccc1,inactive,–
O=C(O)C(F)(F)C(F)(F)C(=O)O,inactive,–
CCCCc1ccccc1,inactive,–
N#Cc1c(-c2ccc(Cl)cc2)[nH]c(C(F)(F)F)c1Br,inactive,–
O=[N+]([O-])c1ccccc1,inactive,–
CCOC(=O)c1ccccc1C(=O)OCC,inactive,–
c1nc[nH]n1,inactive,–
CCC(C)(C)c1ccc(O)cc1,inactive,–
c1cc2c3c(cccc3c1)CC2,inactive,–
O=C(O)C(Cl)Cl,inactive,–
